system: HCC1569; assay: H1.0 immunofluorescence intensity relative to DMSO (% of DMSO); higher = stronger H1.0 induction, active = 140 or more; conditions: concentration: 10 µM; 24 h
How it was run: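 HCC1569 and TDF cells were seeded at 800 per well in 384-well plates in RPMI with 10% FBS and treated with compounds at 10 µM for 24 h at 37 °C, in triplicate. After fixation in 3.7% formaldehyde, cells were stained with a rabbit anti-H1.0 antibody, an AlexaFluor 647 secondary and DAPI, and six fields per well were imaged at ×10. H1.0 nuclear intensity or cell number is given as percent of the plate control, using the median of replicates, with HCC1569 values smoothed for positional effects.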
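Also: TDF is a line of transformed human dermal fibroblasts of mesenchymal origin.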

How did the H1.0 immunofluorescence intensity turn out when `CN(Cc1cnc2nc(N)nc(N)c2n1)c1ccc(C(=O)NC(CCC(=O)O)C(=O)O)cc1` (single isomer, unassigned; (-)) [(-)Amethopterin] was run?
The H1.0 immunofluorescence intensity was 110 (inactive).

For `CN1c2cc3c(cc2N=C(c2ccc(C(=O)O)cc2)c2ccccc21)C(C)(C)CCC3(C)C`, which H1.0 immunofluorescence intensity is on record?
The H1.0 immunofluorescence intensity was 112 (inactive).

`CC(C)(Sc1ccc(CCN(CCCCC2CCCCC2)C(=O)NC2CCCCC2)cc1)C(=O)O` was tested. Which H1.0 immunofluorescence intensity did it give?
Its H1.0 immunofluorescence intensity is 87.6 (inactive).

Which H1.0 immunofluorescence intensity does the source give for `CC(C=CC1=C(C)CCCC1(C)C)=CC=CC(C)=CC(=O)O` [Retinoic acid] here?
The H1.0 immunofluorescence intensity was 120 (inactive).

`CCOC(=O)c1cnc2c(cnn2CC)c1NN=C(C)C` [Etazolate] was tested. Which H1.0 immunofluorescence intensity did it give?
Its H1.0 immunofluorescence intensity is 103 (inactive).

With `CS(=O)(=O)Nc1ccc(-c2coc3cc(OCc4cccc(C(=O)O)c4)ccc3c2=O)cc1` as the compound, how does the H1.0 immunofluorescence intensity read?
The H1.0 immunofluorescence intensity was 107 (inactive).

With `O=P(O)(O)C(O)(Cc1cccnc1)P(=O)(O)O` [Risedronic acid] as the compound, how does the H1.0 immunofluorescence intensity read?
The H1.0 immunofluorescence intensity was 99.9 (inactive).

Which H1.0 immunofluorescence intensity does the source give for `Clc1ccc(CON=C(Cn2ccnc2)c2ccc(Cl)cc2Cl)c(Cl)c1` [Oxiconazole] here?
The H1.0 immunofluorescence intensity was 113 (inactive).

Which H1.0 immunofluorescence intensity does the source give for `COc1cc(Cc2cnc(N)nc2N)cc(OC)c1OC` [Trimethoprim] here?
Its H1.0 immunofluorescence intensity is 107 (inactive).

How did the H1.0 immunofluorescence intensity turn out when `COc1c(O)cc(O)c2c(=O)cc(-c3ccccc3)oc12` [Wogonin] was run?
The H1.0 immunofluorescence intensity was 85.8 (inactive).

`O=C(O)CCCC=CCC1C(O)CC(O)C1C=CC(O)COc1cccc(C(F)(F)F)c1` (stereo not given) [Fluprostenol] was tested. Which H1.0 immunofluorescence intensity did it give?
The H1.0 immunofluorescence intensity was 97.4 (inactive).

Which H1.0 immunofluorescence intensity does the source give for `CCCCCCC(O)CC=CCCCCCCCC(=O)O` (stereo not given) [Ricinoleic acid] here?
Its H1.0 immunofluorescence intensity is 101 (inactive).

With `CCN1C(=CC(C)=O)Sc2ccc(OC)cc21` [Cdc2-Like Kinase Inhibitor, TG003] as the compound, how does the H1.0 immunofluorescence intensity read?
Its H1.0 immunofluorescence intensity is 119 (inactive).

For `NNC(=O)c1ccncc1` [Isoniazid], which H1.0 immunofluorescence intensity is on record?
The H1.0 immunofluorescence intensity was 110 (inactive).

With `NC(N)=Nc1nc(CSCCC(N)=NS(N)(=O)=O)cs1` as the compound, how does the H1.0 immunofluorescence intensity read?
Its H1.0 immunofluorescence intensity is 108 (inactive).

How did the H1.0 immunofluorescence intensity turn out when `O=C1OC(C(O)CO)C(O)=C1O` (stereo not given) [Ascorbic acid] was run?
Its H1.0 immunofluorescence intensity is 95.2 (inactive).

With `CC(C)c1cc(C(C)C)c(-c2csc(N(CCN(C)C)Cc3cccnc3)n2)c(C(C)C)c1` as the compound, how does the H1.0 immunofluorescence intensity read?
The H1.0 immunofluorescence intensity was 146 (active).

For `COC(=O)C1C(O)CCC2CN3CCc4c([nH]c5ccccc45)C3CC21.Cl` (stereo not given), which H1.0 immunofluorescence intensity is on record?
The H1.0 immunofluorescence intensity was 100 (inactive).

With `CCCCCCC=CCCCCCCCCCC(=O)O` [11(E)-Octadecenoic acid] as the compound, how does the H1.0 immunofluorescence intensity read?
Its H1.0 immunofluorescence intensity is 103 (inactive).

Which H1.0 immunofluorescence intensity does the source give for `CCC(C)C(=O)OC1CC(O)C=C2C=CC(C)C(CCC3CC(O)CC(=O)O3)C21` (stereo not given) [Pravastatin Lactone] here?
Its H1.0 immunofluorescence intensity is 110 (inactive).

How did the H1.0 immunofluorescence intensity turn out when `NC(=O)CC[C@H](N)C(=O)O` [L-Glutamine] was run?
Its H1.0 immunofluorescence intensity is 105 (inactive).

For `CCCCCCC=CCCCCCCCCC(=O)O` [10(E)-Heptadecenoic acid], which H1.0 immunofluorescence intensity is on record?
Its H1.0 immunofluorescence intensity is 98.8 (inactive).

Which H1.0 immunofluorescence intensity does the source give for `CC(C=CC1=C(C)CCCC1(C)C)=CC=CC(C)=CC(=O)Nc1ccc(O)cc1` [4-Hydroxyphenylretinamide] here?
Its H1.0 immunofluorescence intensity is 120 (inactive).

For `COc1cc2nccc(Oc3ccc(NC(=O)Nc4ccc(F)cc4F)c(F)c3)c2cc1OC`, which H1.0 immunofluorescence intensity is on record?
The H1.0 immunofluorescence intensity was 108 (inactive).

`O=C(COc1ccc(C(=O)c2ccccc2)cc1)NC1CCN(Cc2ccccc2)CC1` [2-(4-benzoylphenoxy)-N-(1-benzyl-4-piperidinyl)acetamide] was tested. Which H1.0 immunofluorescence intensity did it give?
Its H1.0 immunofluorescence intensity is 158 (active).

With `CCCCCCCCC=CCCCCCCCCCCCCC(=O)O` [14(E)-Tricosenoic acid] as the compound, how does the H1.0 immunofluorescence intensity read?
Its H1.0 immunofluorescence intensity is 104 (inactive).

`O=C(O)c1cc(-c2ccc(F)cc2F)ccc1O` [Diflunisal] was tested. Which H1.0 immunofluorescence intensity did it give?
The H1.0 immunofluorescence intensity was 115 (inactive).

How did the H1.0 immunofluorescence intensity turn out when `CC1(C)CCC(NC(=O)C(N)CCC(=O)O)CC1` (stereo not given) was run?
Its H1.0 immunofluorescence intensity is 91.7 (inactive).

With `NC(=O)c1noc([C@H](CCCC2CCCCC2)CC(=O)NO)n1` as the compound, how does the H1.0 immunofluorescence intensity read?
The H1.0 immunofluorescence intensity was 109 (inactive).

Which H1.0 immunofluorescence intensity does the source give for `CC(=O)Oc1ccccc1C(=O)O` [Acetylsalicylic Acid] here?
Its H1.0 immunofluorescence intensity is 102 (inactive).

For `Cl.Cl.OCCN1CCN(CCCN2c3ccccc3Sc3ccc(C(F)(F)F)cc32)CC1` [Fluphenazine.2HCl], which H1.0 immunofluorescence intensity is on record?
Its H1.0 immunofluorescence intensity is 116 (inactive).

`Cl.O[C@H](c1cc(C(F)(F)F)nc2c(C(F)(F)F)cccc12)[C@@H]1CCCCN1` was tested. Which H1.0 immunofluorescence intensity did it give?
Its H1.0 immunofluorescence intensity is 170 (active).

Which H1.0 immunofluorescence intensity does the source give for `CCCN(CCc1ccccc1)C1CCc2c(O)cccc2C1` (stereo not given) [2-(N-Phenethyl-N-propyl)amino-5-hydroxytetralin] here?
The H1.0 immunofluorescence intensity was 106 (inactive).

With `Ic1cccc(CSc2nnc(-c3ccncc3)o2)c1` [GSK-3b Inhibitor II] as the compound, how does the H1.0 immunofluorescence intensity read?
The H1.0 immunofluorescence intensity was 117 (inactive).

With `Nc1cc(=O)nc(N)[nH]1` [2,6-Diamino-4-pyrimidinone] as the compound, how does the H1.0 immunofluorescence intensity read?
Its H1.0 immunofluorescence intensity is 97.1 (inactive).

For `O=C1CCc2ccc(OCCCCN3CCN(c4cccc(Cl)c4Cl)CC3)cc2N1` [Aripiprazole], which H1.0 immunofluorescence intensity is on record?
Its H1.0 immunofluorescence intensity is 126 (inactive).

How did the H1.0 immunofluorescence intensity turn out when `Cc1cn(-c2cc(NC(=O)c3ccc(C)c(Nc4nccc(-c5cccnc5)n4)c3)cc(C(F)(F)F)c2)cn1` [Nilotinib] was run?
Its H1.0 immunofluorescence intensity is 94.2 (inactive).

`COCCCCC(=NOCCN)c1ccc(C(F)(F)F)cc1.O=C(O)C=CC(=O)O` [Fluvoxamine maleate] was tested. Which H1.0 immunofluorescence intensity did it give?
Its H1.0 immunofluorescence intensity is 92.4 (inactive).

`Cl.Cl.Cl.NCCC1CCCC(CCN)N1` (stereo not given) [MDL 26,630 trihydrochloride] was tested. Which H1.0 immunofluorescence intensity did it give?
Its H1.0 immunofluorescence intensity is 85.3 (inactive).

Which H1.0 immunofluorescence intensity does the source give for `CC(C)CCC[C@@H](C)[C@H]1CC[C@H]2[C@@H]3CC(=O)[C@H]4C[C@@H](O)CC[C@]4(C)[C@H]3CC[C@]12C` [(3beta,5alpha)-3-hydroxycholestan-6-one] here?
The H1.0 immunofluorescence intensity was 98.6 (inactive).
